# “And” between values parts separate entries of the source, which are not always exact repeats. Identical values can stand only once. Results filed as inconclusive are left out. Entries that show only a call come without a potency. More than one record can exist for a structure, and the calls need not agree. The source made the active and inactive calls. Calls come from the whole dose curve; as a rule, active = well fitted cell-killing curve with a large enough effect in the repeat runs; inconclusive = weak or mixed curves; inactive = no such curve, though single readings can be large or run the other way.
# Experiment: qHTS assay to identify small molecule antagonists of the androgen receptor (AR) signaling pathway - cell viability counter screen (AID 743033; note: nearly all actives have a fitted effect of over 45% in size)
# Conditions: AR-bla HEK293 viability, CellTiter-Glo luminescence, 16 h; series mostly up to 58.5 µM; activity change, negative = cytotoxicity: at the top concentration
# Source text: National Center for Advancing Translational Sciences [NCATS]
# NIH Chemical Genomics Center [NCGC]
# U.S. Environmental Protection Agency [EPA]
# National Institutes of Environmental Health Sciences [NIEHS]
# National Toxicology Program [NTP]
# U.S. Food and Drug Administration [FDA]
# Androgen receptor (AR), a nuclear hormone receptor, plays a critical role in AR-dependent prostate cancer and other androgen related diseases. Endocrine disrupting chemicals (EDCs) and their interactions with steroid hormone receptors like AR may cause disruption of normal endocrine function as well as interfere with metabolic homeostasis, reproduction, developmental and behavioral functions. To identify the compounds that inhibit AR signaling, GeneBLAzer AR-UAS-bla-GripTite cell line (Invitrogen, Carlsbad, CA, USA) containing a beta-lactamase reporter gene under control of an Upstream Activator Sequence (UAS) stably integrated into HEK293 cells was used to screen the Tox21 10K compound library. The cytotoxicity of the Tox21 compound library against the AR-bla cell line was tested in parallel by measuring the cell viability using CellTiter-Glo assay in the same wells.
# Tox21 Assay Protocol Summary:
# AR-bla cells were dispensed at 2,000 cells/5 uL of assay medium per well into black wall/clear-bottom 1536-well plates using a Multidrop Combi (ThermoFisher Scientific, Waltham, MA) dispenser. After the assay plates were incubated at a 37C and 5% CO2 for 4 hr, 23 nL of compounds dissolved in DMSO, positive controls or DMSO only was transferred to the assay plate by a Pintool station (Kalypsys, San Diego, CA), followed by addition of 1 uL of agonist (R1881) in culture medium using a Bioraptr Flying Reagent Dispenser (FRD) workstation (Beckman Coulter, Indianapolis, IN, USA). The plates were incubated at a 37C and 5% CO2 for 16 h. After 1 uL of LiveBLAzerTM B/G FRET substrate was added using a Bioraptr FRD, the plates were incubated at room temperature for 2 h and fluorescence intensity was measured by an Envision plate reader (PerkinElmer, Shelton, CT). For cell viability readout that measures cytotoxicity, 4 ul/well of CellTiter-Glo reagent was added into the assay plates using a Bioraptr FRD. After 30 min incubation at room temperature, the luminescence intensity in the plates was measured using a ViewLux (PerkinElmer) plate reader.
# Potency is the fitted concentration of half-maximal effect.
Structure (SMILES),Potency,"activity change, negative = cytotoxicity"
O=C(Oc1ccccc1)c1ccccc1,inactive,–
CCCCCCCCCCCCCCCO,inactive,–
O=C(O)CC(C(=O)O)C(CC(=O)O)C(=O)O (stereo not given),inactive,–
CC(=O)Nc1ccccc1,–,12.5% (inactive)
c1c[nH]cn1,inactive,–
CC(C)(N)CO,inactive,–
Cc1ccc(N(C)C)cc1,inactive,–
O=C(O)c1ccccc1C(c1ccc(O)cc1)c1ccc(O)cc1,–,0.74% (inactive)
COc1ccc(Nc2ccccc2)c(C)c1,inactive,–
C=CCOC(=O)c1ccccc1C(=O)OCC=C,inactive,–
OCCOCCN1CCN(C2=Nc3ccccc3Sc3ccccc32)CC1,inactive and 26.8 µM (active),–
CC(C)c1ccc(S(=O)(=O)O)cc1,inactive,–
Nc1cc([N+](=O)[O-])ccc1O,inactive,–
O=S1(=O)CC=CC1,inactive,–
C#C[C@]1(O)CC[C@H]2[C@@H]3CCC4=CC(=O)CC[C@@H]4[C@H]3CC[C@@]21C,–,-20.9% (inactive)
CC(=O)Nc1cccc(O)c1,inactive,–
CC(c1cc2ccccc2s1)N(O)C(N)=O (stereo not given),inactive,–
O=C(O)CCCC[C@@H]1SC[C@@H]2NC(=O)N[C@@H]21,inactive,–
CC(O)COCC(C)O (stereo not given),inactive,–
CN(C)CCC(c1ccccc1)c1ccccn1 (stereo not given),inactive,–

Structure (SMILES),Potency,"activity change, negative = cytotoxicity"
CN(C)CCC(c1ccc(Cl)cc1)c1ccccn1 (stereo not given),inactive,–
c1ccc2scnc2c1,inactive,–
CC1CCC(C(C)C)C(O)C1 (stereo not given),inactive,–
Fc1ccc(Br)cc1,inactive,–
CCCCC(CC)COC(=O)CCCCC(=O)OCC(CC)CCCC (stereo not given),inactive,–
CCCCCCCCCCCCCCO,inactive,–
O=c1[nH]nnc2ccccc12,inactive,–
OCc1cccnc1,inactive,–
C=C(C)C(=O)O[C@H]1C[C@@H]2CC[C@@]1(C)C2(C)C,inactive,–
O=C(O)c1ccc2c(c1)C(=O)OC2=O,inactive,–
Cc1cc(C)c(C)cc1C,inactive,–
O=C(O)CCCCCCCCCCC(=O)O,–,2.12% [at 78.9 µM] (inactive)
CC(=O)CC(=O)Nc1ccccc1,inactive,–
CCCCOC(=O)COc1ccc(Cl)cc1Cl,inactive,–
Cc1cccc(O)c1,inactive,–
O=C(O)c1cc(C(=O)O)cc(S(=O)(=O)O)c1,inactive,–
Cc1ccc2oc(=O)ccc2c1,inactive,–
COCCCOc1ccnc(CS(=O)c2nc3ccccc3[nH]2)c1C (stereo not given),–,10.2% (inactive)
CC1=C(C)S(=O)(=O)CCS1(=O)=O,inactive,–
CC1=CCC2CC1C2(C)C (stereo not given),inactive,–
